Assay [1] deals with Wnt5a (protein binding on small-molecule microarray). Kind of assay: Wnt5a binders on small-molecule microarray, primary screen, biophysical, 635/667 nm fluorescence (AID 1142).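 Also: fluorescence read at 667 nm with signal to noise per printed feature.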 To be noted: 635 nm fluorescence, higher = more signal.
Assay [2] can be described thus: cell viability in Huh7 cells, primary screen, cytotoxicity control for HCV replication inhibitor project, CellTiter-Glo luminescence, basal, 48 h (AID 1143).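 Also: Huh7 hepatoma cells carrying a hepatitis C replication reporter with no stimulus; test concentration not given here.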 To be noted: Huh7 HCV replicon, higher = more signal, called active from +8 up or from −8 down.
Assay [3] is described as follows: P. aeruginosa biofilm formation inhibitors, primary screen, PAO1 strain, BacTiter-Glo luminescence, LB-PBS (AID 1144). The settings on record: 12 h, higher = more signal.
Assay [4] is described as follows: CREB reporter modulators without forskolin, primary screen, cell-based, PC12, CRE-LacZ reporter, unstimulated (AID 1145). To be noted: no forskolin, luminescence, 4.5 h, higher = more signal, called active from +8 up or from −8 down.
The nature of assay [5]: CREB reporter modulators under forskolin, primary screen, cell-based, PC12, CRE-LacZ reporter, forskolin-stimulated (AID 1146).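 Also: PC12 cells with 6xCRE LacZ reporter stimulated by forskolin 10 µM; beta-galactosidase reporter signal reflecting CREB driven transcription.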 To be noted: luminescence, 4.5 h, higher = more signal, called active from +8 up or from −8 down.
For assay [6], the target named is Streptavidin (Streptomyces avidinii) (UniProt P22629). Kind of assay: streptavidin binders on small-molecule microarray, primary screen, artefact control for SMM compound annotation, biophysical, 635/667 nm fluorescence (AID 1147).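 Also: signal reflects streptavidin binding to arrayed compounds as a control protein.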 To be noted: streptavidin binding, higher = more signal.
Sequence of Streptavidin (Streptomyces avidinii) (P22629 whole entry, looked up): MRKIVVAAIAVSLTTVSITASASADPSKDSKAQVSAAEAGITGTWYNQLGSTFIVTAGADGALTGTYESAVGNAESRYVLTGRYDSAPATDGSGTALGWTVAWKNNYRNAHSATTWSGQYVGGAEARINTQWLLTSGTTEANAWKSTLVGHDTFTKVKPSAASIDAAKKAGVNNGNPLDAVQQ
Assay [7] can be described thus: small-molecule binders of probe aInhba, primary screen, biochemical, small-molecule microarray, 635/667 nm fluorescence (AID 1148).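 Also: score merges 667nm spot fluorescence with signal-to-noise for antibody binding to printed compounds.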 The settings on record: higher = more signal.
For assay [8], the target named is Torsin-1A (Homo sapiens) (UniProt O14656). Kind of assay: torsin A binders from cell lysate, primary screen, small-molecule microarray, wild-type, 635/667 nm (AID 1149). The settings on record: COS7 hTOR1A-WT lysate, 635 nm fluorescence, higher = more signal.
Sequence of Torsin-1A (Homo sapiens) (O14656 whole entry, looked up): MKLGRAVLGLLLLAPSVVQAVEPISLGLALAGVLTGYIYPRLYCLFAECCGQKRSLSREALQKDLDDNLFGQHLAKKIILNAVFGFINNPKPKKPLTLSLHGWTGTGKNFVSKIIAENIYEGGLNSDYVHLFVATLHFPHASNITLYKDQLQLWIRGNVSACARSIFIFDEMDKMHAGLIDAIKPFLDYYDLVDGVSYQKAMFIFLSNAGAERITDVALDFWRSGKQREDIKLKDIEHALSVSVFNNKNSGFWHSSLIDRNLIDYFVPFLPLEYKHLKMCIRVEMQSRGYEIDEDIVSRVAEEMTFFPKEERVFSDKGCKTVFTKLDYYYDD
Assay [9] shares this target. As to the kind of experiment: small-molecule binders of mutant TOR1A in lysate, primary screen, cell lysate, small-molecule microarray, COS7 lysate, 635/667 nm fluorescence (AID 1150).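 Also: score pools 667 nm emission and signal to noise measuring lysate protein binding.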 The settings on record: COS7 hTOR1A mutant lysate, 635 nm fluorescence, higher = more signal.
The test system of assay [10] is Sonic hedgehog protein (Shh). As to the kind of experiment: small-molecule binders of Shh protein, primary screen, biochemical, small-molecule microarray, 635/667 nm fluorescence (AID 1151).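 Also: Shh protein binding to compounds spotted on small-molecule microarray slides; score combines spot fluorescence intensity with signal-to-noise across triplicate slides.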 To be noted: small-molecule microarray binding, 635 nm fluorescence; higher = more signal.
Assay [11] is described as follows: E. coli DRC41 culture turbidity changes, primary screen, E. coli filamentation inducer project, strain DRC41, OD650, 48 h (AID 1152).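 Also: E. coli MC1000 strain DRC41 lacking acrAB efflux pump and sulA.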 To be noted: E. coli DRC41 (acrAB sulA), higher = more signal, called active from +8 up or from −8 down.
Assay [12] can be described thus: small-molecule binders of probe aLefty1, primary screen, biochemical, small-molecule microarray, 635/667 nm fluorescence (AID 1153).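 Also: score merges spot fluorescence with signal-to-noise ratio from the scanned slide images.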 To be noted: higher = more signal.
The nature of assay [13]: PSAC antagonists in infected red cells, primary screen, cell-based, P. falciparum Indochina, OD700, 1 h (AID 1154). To be noted: P. falciparum Indochina infected RBC osmotic lysis, higher = more signal, called active from +8 up or from −8 down.
Assay [14] can be described thus: PSAC antagonists in infected red cells, primary screen, cell-based, P. falciparum Indochina, OD700, 2 h (AID 1155).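 Also: lysis reports solute entry through the parasite surface anion channel PSAC; channel blockers reduce lysis of infected cells.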 To be noted: P. falciparum Indochina infected erythrocytes, osmotic lysis OD700; higher = more signal, called active from +8 up or from −8 down.
Assay [15] can be described thus: osmotic lysis modulators in infected erythrocytes, primary screen, PSAC antagonist project, cell-based, P. falciparum Indochina, OD700, 3 h (AID 1156). To be noted: higher = more signal, called active from +8 up or from −8 down.
Assay [16] in a line: PSAC antagonists in infected red cells, primary screen, cell-based, P. falciparum Indochina, OD700, 18 h (AID 1157). To be noted: P. falciparum Indochina infected erythrocytes, osmotic lysis OD700, 18 h; higher = more signal, called active from +8 up or from −8 down.
Assay [17] can be described thus: modulators of S6 phosphorylation in cells, primary screen, cell-based, A549, cytoblot, luminescence, serum-stimulated (AID 1158).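 Also: serum-stimulated A549 lung adenocarcinoma cells; signal is phosphorylated S6 detected by cytoblot immunostaining with HRP secondary.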 To be noted: A549 phospho-S6 cytoblot, 5 h, higher = more signal.
The target of assay [18] is NADPH oxidase 2 (Homo sapiens) (UniProt P04839). As to the kind of experiment: NOX2-dependent H2O2 signal modulators, primary screen, NOX inhibitor project, cell-based, HEK293-NOX2, PMA-stimulated, Amplex Red fluorescence (AID 1159). Also: test concentration not given here. To be noted: 45 min, higher = more signal, called active from +8 up or from −8 down.
Sequence of NADPH oxidase 2 (Homo sapiens) (P04839 whole entry, looked up): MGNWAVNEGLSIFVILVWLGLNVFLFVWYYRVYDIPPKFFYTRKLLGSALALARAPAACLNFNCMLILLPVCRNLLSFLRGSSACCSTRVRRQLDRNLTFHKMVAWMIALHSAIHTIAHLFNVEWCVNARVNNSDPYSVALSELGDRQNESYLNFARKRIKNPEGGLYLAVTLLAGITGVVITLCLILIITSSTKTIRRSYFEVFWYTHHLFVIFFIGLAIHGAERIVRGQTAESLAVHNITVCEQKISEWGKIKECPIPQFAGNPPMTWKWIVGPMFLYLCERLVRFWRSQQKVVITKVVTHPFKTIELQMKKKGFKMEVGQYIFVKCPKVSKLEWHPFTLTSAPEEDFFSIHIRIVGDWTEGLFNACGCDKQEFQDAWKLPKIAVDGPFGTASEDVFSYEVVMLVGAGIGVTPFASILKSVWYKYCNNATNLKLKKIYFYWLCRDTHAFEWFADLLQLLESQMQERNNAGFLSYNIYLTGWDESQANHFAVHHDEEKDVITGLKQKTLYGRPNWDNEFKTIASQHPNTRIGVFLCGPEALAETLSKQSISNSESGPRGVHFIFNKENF
The target in assay [19] is NADPH oxidase 4 (Homo sapiens) (UniProt Q9NPH5). As to the kind of experiment: NOX4-dependent H2O2 signal modulators, primary screen, NOX inhibitor project, cell-based, HEK293-NOX4, tetracycline-induced, Amplex Red fluorescence (AID 1160). To be noted: 45 min, higher = more signal, called active from +8 up or from −8 down.
Sequence of NADPH oxidase 4 (Homo sapiens) (Q9NPH5 whole entry, looked up): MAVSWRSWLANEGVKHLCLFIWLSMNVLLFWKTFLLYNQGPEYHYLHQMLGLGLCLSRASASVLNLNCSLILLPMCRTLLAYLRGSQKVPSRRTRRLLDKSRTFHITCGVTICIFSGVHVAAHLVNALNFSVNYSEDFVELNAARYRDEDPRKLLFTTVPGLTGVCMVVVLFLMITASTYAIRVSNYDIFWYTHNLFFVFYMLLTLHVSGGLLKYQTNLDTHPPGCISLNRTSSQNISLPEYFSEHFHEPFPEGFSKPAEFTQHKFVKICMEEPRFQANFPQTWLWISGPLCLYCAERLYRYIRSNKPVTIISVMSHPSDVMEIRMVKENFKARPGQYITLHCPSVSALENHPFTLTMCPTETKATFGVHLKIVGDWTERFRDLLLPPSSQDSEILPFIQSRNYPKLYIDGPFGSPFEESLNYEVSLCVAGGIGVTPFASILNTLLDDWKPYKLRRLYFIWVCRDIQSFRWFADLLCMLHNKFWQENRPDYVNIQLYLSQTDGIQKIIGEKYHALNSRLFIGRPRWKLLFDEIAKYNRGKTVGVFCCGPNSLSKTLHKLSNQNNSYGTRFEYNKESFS
The target of assay [20] is NADPH oxidase 5 (Homo sapiens) (UniProt Q96PH1). Kind of assay: NOX5-dependent H2O2 signal modulators, primary screen, NOX inhibitor project, cell-based, HEK293-NOX5, Amplex Red fluorescence (AID 1161). The settings on record: HEK293-NOX5, ionomycin, 45 min, higher = more signal.
Sequence of NADPH oxidase 5 (Homo sapiens) (Q96PH1 whole entry, looked up): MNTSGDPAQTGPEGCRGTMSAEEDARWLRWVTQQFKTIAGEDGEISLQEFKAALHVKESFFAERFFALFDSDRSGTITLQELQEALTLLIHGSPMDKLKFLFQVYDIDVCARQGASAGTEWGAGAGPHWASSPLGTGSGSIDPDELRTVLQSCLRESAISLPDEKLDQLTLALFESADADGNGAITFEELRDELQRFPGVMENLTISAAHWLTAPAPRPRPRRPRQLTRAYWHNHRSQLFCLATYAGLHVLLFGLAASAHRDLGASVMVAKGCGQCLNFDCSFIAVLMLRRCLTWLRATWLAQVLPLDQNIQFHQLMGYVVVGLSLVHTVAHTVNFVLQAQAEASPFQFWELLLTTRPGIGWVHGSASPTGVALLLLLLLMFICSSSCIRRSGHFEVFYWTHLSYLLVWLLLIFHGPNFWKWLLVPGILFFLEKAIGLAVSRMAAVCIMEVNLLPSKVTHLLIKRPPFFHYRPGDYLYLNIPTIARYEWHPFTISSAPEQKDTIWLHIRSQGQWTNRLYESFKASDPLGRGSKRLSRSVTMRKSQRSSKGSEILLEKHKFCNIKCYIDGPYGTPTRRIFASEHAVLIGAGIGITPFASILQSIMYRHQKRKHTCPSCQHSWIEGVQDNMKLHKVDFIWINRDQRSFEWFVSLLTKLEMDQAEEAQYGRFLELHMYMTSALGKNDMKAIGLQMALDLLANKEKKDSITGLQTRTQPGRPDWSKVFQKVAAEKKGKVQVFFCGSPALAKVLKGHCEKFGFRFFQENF

Molecules are shown by their SMILES. The source made the active and inactive calls. Unless noted, no rule for the calls is given here.

Consider `O=C1C=C[C@@H](O)[C@@H]2[C@@H]3C(=O)N(c4cccc(Oc5ccccc5)c4)C(=O)[C@@H]3CC[C@@H]12`, for which the composite z-score in [1] is -0.136; in [6], 0.061; in assay [7], -0.128; with Torsin-1A (Homo sapiens) [8], 0.96; with Torsin-1A (Homo sapiens) [9], -0.118; in assay [10], 0.64. The molecule further showed a composite z-score in assay [12] of -0.103. For the same molecule, the z-score in [2] was -3.63 (inactive); in assay [3], -0.743 (inactive); in [4], 1.43 (inactive); in assay [5] it was -0.358 (inactive); in assay [11] it was -1.65 (inactive); in [13] it was 0.641 (inactive). In addition, the z-score is -0.158 (inactive) in assay [14]; -0.441 (inactive) in assay [15]; -1.07 (inactive) in assay [16]; 0.249 in assay [17]; 0.472 (inactive) in [18]; -0.433 (inactive) in assay [19]. The same molecule displayed a z-score in [20] of 0.283.
As to `CCCNC(=O)OC[C@H]1O[C@H](CCON=C[C@@H](C)[C@H](OCc2ccccc2)C(C)C)C=C[C@@H]1Oc1ccc(OC)cc1`, the composite z-score in assay [1] was -0.146; in assay [6] it was -0.19; in [7], -0.104; in the assay with Torsin-1A (Homo sapiens) [8] it was -0.0998; with Torsin-1A (Homo sapiens) [9], 0.733; in assay [10], 0.0021. In [12], the composite z-score was -0.105. The z-score in assay [2] is -1.1 (inactive); in assay [3], -0.107 (inactive); in [4], 1.28 (inactive); in assay [5], -0.0248 (inactive); in [11], -0.103 (inactive); in assay [13], 1.77 (inactive). The z-score is -1.58 (inactive) in assay [14]; 0.141 (inactive) in assay [15]; -2.55 (inactive) in [16]; 2.11 in [17]; -1.7 (inactive) in assay [18]; 0.368 (inactive) in assay [19]. Further, the z-score in assay [20] is -0.574.
Regarding `COC(=O)[C@H](C)NC(=O)CCC1CC(OC(=O)NCCc2ccc(F)cc2)CC2(CCCC(COC(=O)NCc3ccccc3)O2)O1` (stereo not given in full), the composite z-score in assay [1] is 0.101; in assay [6], 0.848; in assay [7], -0.0209; with Torsin-1A (Homo sapiens) [8] it was 0.257; with Torsin-1A (Homo sapiens) [9] it was 0.477; in assay [10], 1.25. This molecule also returned a composite z-score in assay [12] of 0.0367. Further, the z-score in assay [2] was -0.455 (inactive); in assay [3] it was -0.035 (inactive); in assay [4], 0.199 (inactive); in [5] it was 0.833 (inactive); in assay [11], -1.03 (inactive); in [13], -0.622 (inactive). Moreover, the z-score in [14] was -0.694 (inactive); in [15], -0.384 (inactive); in assay [16] it was -0.268 (inactive); in [17], 0.788; in [18] it was 0.0624 (inactive); in [19] it was -0.0206 (inactive). The same molecule registered a z-score in assay [20] of 0.519.
As for `CC(CCN1CCc2nc(-c3ccccc3)c(-c3ccccc3)cc2C1)=NO[C@H](C)c1cn([C@H](CO)Cc2ccccc2)nn1`, the composite z-score in assay [1] was 0.136; in assay [6] it was 0.545; in assay [7], -0.0494; with Torsin-1A (Homo sapiens) [8], 0.824; with Torsin-1A (Homo sapiens) [9] it was 1.23; in [10] it was 0.565. This molecule also came in with a composite z-score in [12] of 0.057. The z-score in assay [2] was -2.39 (inactive); in [3], -0.413 (inactive); in assay [4], 0.987 (inactive); in assay [5], 1.11 (inactive); in assay [11], -1.52 (inactive); in [13], 1.6 (inactive). Moreover, the z-score in assay [14] was 0.147 (inactive); in assay [15] it was 1.16 (inactive); in assay [16], 0.293 (inactive); in assay [17], -0.746; in assay [18], -4.57 (inactive); in assay [19] it was -0.31 (inactive). The z-score in [20] was -1.75.

Values taken from PubChem BioAssay.
